In PubChem BioAssay (EPA / NIEHS):
Several values for one entry are separate records, joined by “and”; a condition that tells them apart may be missing. Identical values can stand only once. Activity calls are given as the source filed them. Rule for the calls: active = hit-call score of the fitted dose curve at least 0.9, where 1 is the maximum; inactive = score below 0.9.

These compounds were tested on urokinase plasminogen activator (uPA), PLAU (gene 5328) (assay: BSK_BE3C_uPA: BioMAP Diversity Plus: BE3C Assay for urokinase plasminogen activator (uPA) Biomarker Activity (AID 2283038)). Details: primary human bronchial epithelial cells; actives raise or lower the signal.
Procedure: BSK_BE3C is a cell-based, multiplexed-readout assay that uses bronchial epithelial cell, a human lung primary cell, with measurements taken at 24 hours after chemical dosing in a 96-well plate.BSK_BE3CA is an assay component measured in the BSK_BE3C assay. It measures uPA antibody related to regulation of gene expression using ELISA technology.Data from the assay component BSK_BE3CA was analyzed into 1 assay endpoint. This assay endpoint, BSK_BE3CA, was analyzed with bidirectional fitting relative to DMSO as the negative control and baseline of activity. Using a type of binding reporter, gain or loss-of-signal activity can be used to understand changes in the signaling as they relate to the gene PLAU. Furthermore, this assay endpoint can be referred to as a primary readout, because this assay has produced multiple assay endpoints where this one serves a signaling function. To generalize the intended target to other relatable targets, this assay endpoint is annotated to the protease intended target family, where the subfamily is serine protease.
The levels of cell surface (or secreted, indicated by the prefix "s") biomarker endpoints were measured by ELISA. Overt cytotoxicity to cells in confluent adherent cultures (all systems other than the BT system) was assessed by measuring total protein levels using sulforhodamine B (SRB) staining in parallel cultures at the time of biomarker measurements, indicated as SRB endpoints. For proliferation assays for adherent cell types, individual cell types are cultured at sub-confluence and relative cell numbers quantified by SRB staining at time points optimized for each system (48 h: 3C and CASM3C systems; 72 h: BT and HDF3CGF systems; 96 h: SAg system). SRB was performed by staining cells with 0.1% SRB after fixation with 10% TCA and reading wells at 560 nm.Viability and proliferation of PBMC (T cells) was quantified by Alamar Blue reduction for the SAg and BT systems. For PBMC viability (referred to as PBMC Cytotoxicity within the assay endpoint names), cells were plated (75,000/well in a 96-well plate) and then chemical samples added for 1 h before addition of activators, SEB and TSST-1 (20 ng/mL final concentration each). Cells were incubated for 90 h. Then, Alamar Blue (20 uL/well) (Invitrogen, Cat DAL1100) was added for 6 h, and the plates were read with a fluorescence microplate reader at 546/580 nm (excitation/emission). For PBMC proliferation, cells were plated and activated as above but incubated for only 16 h prior to addition of Alamar Blue. Plates were read after 6 h.

Row | Structure (SMILES) | outcome | AC50
1 | ClC1=C(Cl)[C@]2(Cl)[C@H]3[C@H]([C@H]4C=C[C@H]3C4)[C@@]1(Cl)C2(Cl)Cl | inactive | 
2 | O=C(Nc1ccc2[nH]ccc2c1)c1cc2cc(F)ccc2n1Cc1cccc(F)c1 | inactive | 
3 | COP(=S)(OC)Oc1ccc(Sc2ccc(OP(=S)(OC)OC)cc2)cc1 | inactive | 
4 | CC(C)(C)c1cc(O)ccc1O | inactive | 
5 | BrCCBr | inactive | 
6 | COP(=S)(OC)Oc1cc(Cl)c(Cl)cc1Cl | inactive | 
7 | OCc1ccco1 | inactive | 
8 | Oc1c(I)cc(I)cc1I | inactive | 
9 | O=Cc1cccc(Oc2ccccc2)c1 | inactive | 
10 | C[C@]12CCC(=O)C[C@@H]1CC[C@@H]1[C@@H]2CC[C@]2(C)[C@@H](O)CC[C@@H]12 | inactive | 
11 | C=CC(=O)OCCCCCC(C)C | inactive | 
12 | COc1cc(OC)nc(NC(=O)NS(=O)(=O)c2ncccc2C(=O)N(C)C)n1 | inactive | 
13 | CCC(C)(C)c1ccc(O)c(C(C)(C)CC)c1 |  | 32.4 µM (active)
14 | C[C@@H]1C[C@@H]([C@H](O)CC2CC(=O)NC(=O)C2)C(=O)[C@@H](C)C1 |  | 6.45 µM (active)
15 | CCCCCCCCC(=O)NCc1ccc(O)c(OC)c1 | inactive | 
16 | Cn1sc(Cl)cc1=O | inactive | 
17 | C=C(C)C(=O)[O][Sn]([CH2]CCC)([CH2]CCC)[CH2]CCC |  | 0.215 µM (active)
18 | CC(C)(c1ccccc1)c1ccc(O)c(C(C)(C)c2ccccc2)c1 |  | 16.2 µM (active)
19 | Nc1cccc2ccccc12 | inactive | 
20 | O=C(O)C(F)(F)C(F)(F)C(F)(F)C(F)(F)C(F)(F)C(F)(F)C(F)(F)C(F)(F)C(F)(F)C(F)(F)F |  | 11.6 µM (active) and 6.21 µM (active) and 5.27 µM (active)

Row | Structure (SMILES) | outcome | AC50
21 | Oc1cccc2cccnc12 |  | 3.44 µM (active)
22 | CC(=O)C(Cl)C(=O)N(C)C (stereo not given) | inactive | 
23 | CC12CC1(C)C(=O)N(c1cc(Cl)cc(Cl)c1)C2=O (stereo not given) | inactive | 
24 | CCSC(C)CC1CC(=O)C(C(CC)=NOC/C=C/Cl)=C(O)C1 (stereo not given) | inactive | 
25 | COC(=O)c1sccc1S(=O)(=O)NC(=O)Nc1nc(C)nc(OC)n1 | inactive | 
26 | COC[C@H](C)N(C(=O)CCl)c1c(C)csc1C | inactive | 
27 | CC(C)CCCCCCOC(=O)c1ccccc1C(=O)OCCCCCCC(C)C | inactive | 
28 | ClC1(Cl)C2(Cl)C3(Cl)C4(Cl)C(Cl)(Cl)C5(Cl)C3(Cl)C1(Cl)C5(Cl)C24Cl (stereo not given) | inactive | 
29 | CCOC(=O)/C=C(C)/C=C/C[C@@H](C)CCCC(C)C |  | 20 µM (active)
30 | CCOP(=S)(OCC)SCCS(=O)(=O)CC | inactive | 
31 | CCNc1nc(NC(C)(C)C)nc(SC)n1 | inactive | 
32 | CC(=O)OC(c1ccccc1)C(Cl)(Cl)Cl (stereo not given) | inactive | 
33 | CCOP(=S)(OCC)SCSP(=S)(OCC)OCC | inactive | 
34 | CCOP(=S)(OCC)Oc1ccc(S(C)=O)cc1 (stereo not given) | inactive | 
35 | CC(C)(C)CC(C)(C)c1ccc(O)cc1 |  | 26.6 µM (active)
36 | ClCC(Cl)CCl | inactive | 
37 | CC(C)(OO)c1ccccc1 | inactive | 
38 | O=S(=O)(c1ccc(Cl)cc1)c1ccc(Cl)cc1 | inactive | 
39 | COP(=S)(OC)Oc1ccc(S(=O)(=O)N(C)C)cc1 | inactive | 
40 | O=C(OC1CCCCC1)c1ccccc1C(=O)OC1CCCCC1 | inactive | 
